Assay results from PubChem BioAssay (Tox21).
Values joined by “and” are separate entries in the source; they are usually repeats but may differ in a detail not shown here. Equal entries are not always repeated. Records with an inconclusive call do not appear. Where a call stands in place of a potency, no number is given. Active and inactive are the calls of the source. Calls come from the whole dose curve; as a rule, active = well fitted inhibition curve with a large enough effect in the signal ratio in the repeat runs, with a control signal flat; inconclusive = weak or mixed curves, or effect the other way; inactive = flat fitted curve, though single readings scatter; the % refers to the signal ratio.

Each compound was assayed against D(2) dopamine receptor (Homo sapiens) (UniProt P14416) (assay: Dopamine D2 receptor (DRD2) small molecule antagonists, cell-based qHTS assay (AID 1963595)). Conditions: HEK293-DRD2 cAMP HTRF antagonist mode; series mostly up to 92.4 µM.
D(2) dopamine receptor (Homo sapiens), sequence (P14416 whole entry, looked up): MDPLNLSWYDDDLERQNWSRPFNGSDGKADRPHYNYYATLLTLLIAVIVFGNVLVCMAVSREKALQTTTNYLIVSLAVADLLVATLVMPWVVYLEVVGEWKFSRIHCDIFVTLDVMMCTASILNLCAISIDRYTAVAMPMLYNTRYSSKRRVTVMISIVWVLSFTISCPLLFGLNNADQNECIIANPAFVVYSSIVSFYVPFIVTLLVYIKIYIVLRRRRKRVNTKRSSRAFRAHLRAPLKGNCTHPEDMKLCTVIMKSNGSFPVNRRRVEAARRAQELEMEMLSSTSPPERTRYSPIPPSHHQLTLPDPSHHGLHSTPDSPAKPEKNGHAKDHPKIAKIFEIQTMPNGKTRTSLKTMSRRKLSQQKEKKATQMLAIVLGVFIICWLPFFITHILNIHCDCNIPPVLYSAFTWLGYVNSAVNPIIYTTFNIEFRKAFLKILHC
Excerpt: National Center for Advancing Translational Sciences [NCATS]
Division of Preclinical Innovation [DPI]
U.S. Environmental Protection Agency [EPA]
National Institutes of Environmental Health Sciences [NIEHS]
National Toxicology Program [NTP]
U.S. Food and Drug Administration [FDA]
DRD2 is the D2 subtype of the dopamine receptor, which is coupled to Gi subtype of G protein-coupled receptor. This G protein-coupled receptor inhibits adenylyl cyclase activity. The DRD2-HEK293 cell line stably expressing D2 dopamine receptor can be used for screening agonists and antagonists of interactions between D2 and its ligands. The Hek293-DRD2 cAMP assay is based on HTRF technology. It measures changes of cAMP accumulation in response to Gi coupled GPCR activation or inhibition.
Tox21 Assay Protocol Summary:
DRD2-Hek293 cells were dispensed at 600 cells/3uL/well in 1536-well white plates using a Multidrop Dispenser. After the assay plates were incubated at a 37 C/5% CO2 incubator for 24 h, 1 uL of Ro20-1724 at final concentration of 0.1 mM was transferred to the assay plate by a Flying Reagent Dispenser. Following Ro20-1724 addition, 23 nL of compound dissolved in DMSO, positive controls or DMSO only was added to the assay plates via Wako pintool station. The assay plates were incubated at room temperature for 10 min. Next, 1 uL of mixture of NKH477 (final concentration at 200 nM) and quinpirole (final concentration at 12 nM) was added into the plates. After the assay plates were incubated at room temperature for an additional 30 min, 2.5 ul/well of cAMP-d2 and 2.5 ul/well of anti-cAMP-cryptate were added respectively into the assay plates using a Flying Reagent Dispenser. The plates were incubated at room temperature for 1 h. The fluorescence intensity in the plates was measured at 340 nm excitation and 665 & 620 nm emission by an Envision plate reader.
Potency is the fitted concentration of half-maximal effect.

| SMILES | Potency | activity change, negative = inhibition |
| --- | --- | --- |
| COc1ccc(O)c(C(C)(C)C)c1 | inactive | – |
| c1ccc2c(c1)CCCC2 | inactive | – |
| CCN(CC)C(=S)S | inactive | – |
| CCCCCCCCCCCC[N+](C)(C)CCOc1ccccc1 | 48.6 µM (active) | – |
| CN1C(=O)NC(=O)C(C)(C2=CCCCC2)C1=O (stereo not given) | inactive | – |
| C=CCc1cc(OC)c2c(c1)OCO2 | inactive | – |
| O=C1CCCN1 | inactive | – |
| CCOS(=O)(=O)OCC | inactive | – |
| ClCCOCOCCCl | inactive | – |
| CCCCCCCCCBr | inactive | – |
| CCOP(=S)(OCC)SCSc1cc(Cl)ccc1Cl | inactive | – |
| O=S(=O)(c1ccc(O)cc1)c1ccc(O)cc1 | inactive | – |
| S=C1NCCN1 | inactive | – |
| O=C/C=C/c1ccccc1 | inactive | – |
| O=P(Oc1ccccc1)(Oc1ccccc1)Oc1ccccc1 | inactive | – |
| CCN(CC)C(=O)SCc1ccc(Cl)cc1 | inactive | – |
| Brc1ccc(Oc2ccccc2)cc1 | inactive | – |
| O=S(=O)(O)C(F)(F)C(F)(F)C(F)(F)C(F)(F)C(F)(F)C(F)(F)C(F)(F)C(F)(F)F | inactive | – |
| COCCC#N | inactive | – |
| CCOC(=O)c1cncn1C(C)c1ccccc1 (stereo not given) | inactive | – |

| SMILES | Potency | activity change, negative = inhibition |
| --- | --- | --- |
| O=C(O)c1nn(Cc2ccc(Cl)cc2Cl)c2ccccc12 | inactive | – |
| CCCC1COC(Cn2cncn2)(c2ccc(Cl)cc2Cl)O1 (stereo not given) | inactive | – |
| O=[N+]([O-])c1ccc(Oc2ccc(Cl)cc2Cl)cc1 | inactive | – |
| Brc1c(Br)c(Br)c(Oc2c(Br)c(Br)c(Br)c(Br)c2Br)c(Br)c1Br | – | 0.371% [at 18.9 µM] (inactive) |
| C/C(=N\NC(=O)Nc1cc(F)cc(F)c1)c1ncccc1C(=O)O | inactive | – |
| O=C(O)CCl | inactive | – |
| CCc1cccc(CC)c1N(COC)C(=O)CCl | inactive | – |
| CCCCNC(=O)n1c(NC(=O)OC)nc2ccccc21 | inactive | – |
| N#CN=C(N)N | inactive | – |
| CC(C)[N+](C)(CCC(C(N)=O)(c1ccccc1)c1ccccc1)C(C)C | inactive | – |
| N#CSCSC#N | 27.9 µM (active) and 27 µM (active) | – |
| O=C(O)C(Br)Br | inactive | – |
| C#CCOC(=O)/C=C(C)/C=C/CC(C)CCCC(C)C (stereo not given) | inactive | – |
| COP(=S)(OC)Oc1ccc(Sc2ccc(OP(=S)(OC)OC)cc2)cc1 | inactive | – |
| NNc1ccccc1 | inactive | – |
| CN(C)CCc1c[nH]c2cccc(OP(=O)(O)O)c12 | inactive | – |
| Oc1c(Cl)c(Cl)c(Cl)c(Cl)c1Cl | inactive | – |
| CC1(C)C(C=C(Cl)Cl)C1C(=O)OC(C#N)c1ccc(F)c(Oc2ccccc2)c1 (stereo not given) | inactive | – |
| CN1C(=O)CN=C(c2ccccc2)c2cc(Cl)ccc21 | inactive | – |
| CCCCCCCCCCCCCCCCCC(=O)O | inactive | – |
